# Source: PubChem BioAssay
# A1 inh = caspase 3/7 activation in MEF A1-2A-BIM cells, primary screen, A1 inhibitor project, cell-based, luminescence, HTS | Caspase-Glo 3/7 luminescence, 3 h; percent of clofoctol response, vehicle zero | AID 2462, 2010 | caspase activation, % (concentration not given with the values) | 330,000 compounds, 0.066% hits;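 active = over half of replicate activation scores above 10%, or exactly half above 10 with the replicate mean above 10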
# aSyn 5UTR inh = MLPCN primary screen, SNCA 5' untranslated region. alpha-synuclein 5'UTR reporter, inhibitor activity. inhibition, % (tested at 7.5 µM). 300,000 compounds, 0.82% hits. AID 1813, 2009; in the data active = inhibition above about 60%;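 note: H4 neuroglioblastoma cells stably carrying SNCA 5'UTR luciferase fusion; 0% = DMSO wells and 100% = positive control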
# Beta cell apopt = inhibitors of cytokine-induced beta cell apoptosis, primary screen, luminescence; INS-1E cytokine-induced death, ATP luminescence, 48 h; percent of positive-control rescue, neutral wells zero; protection from apoptosis, % (test concentration not listed); 300,000 compounds, 0.8% hits;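 active = Every replicate reaches about 75%, or at least half do and their mean reaches it too, limit read from the data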;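 note: 0% = cytokine-treated negative control wells and 100% = positive control rescue; higher means more ATP so stronger rescue from cytokine killing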
# Mdm2 MdmX PPI = inhibitors of human Mdm2-MdmX association, primary screen, cell-based, luminescence, split luciferase, SaOS-2, uHTS; SaOS-2 split-luciferase Mdm2/MdmX complementation; 330,000 compounds, 3% hits; Protein Mdm4 (Homo sapiens) + E3 ubiquitin-protein ligase Mdm2 (Homo sapiens), …; AID 485346, 2010; inhibition, % at 8 µM;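 active = inhibition of at least 50% at 8 µM in the primary screen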
# Target sequence (O15151 whole entry, looked up): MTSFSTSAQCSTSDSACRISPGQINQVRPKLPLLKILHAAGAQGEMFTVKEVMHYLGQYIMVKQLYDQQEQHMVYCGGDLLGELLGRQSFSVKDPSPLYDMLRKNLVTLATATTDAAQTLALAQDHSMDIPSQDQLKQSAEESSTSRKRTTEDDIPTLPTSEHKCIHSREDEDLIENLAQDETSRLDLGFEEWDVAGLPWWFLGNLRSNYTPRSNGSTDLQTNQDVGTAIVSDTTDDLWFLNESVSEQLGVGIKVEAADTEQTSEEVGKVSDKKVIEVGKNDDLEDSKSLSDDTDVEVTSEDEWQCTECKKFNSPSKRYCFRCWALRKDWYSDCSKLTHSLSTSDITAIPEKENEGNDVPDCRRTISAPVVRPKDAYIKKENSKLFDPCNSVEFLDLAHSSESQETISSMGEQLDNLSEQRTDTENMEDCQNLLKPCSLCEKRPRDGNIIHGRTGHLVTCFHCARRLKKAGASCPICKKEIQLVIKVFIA
# Target sequence (Q00987 whole entry, looked up): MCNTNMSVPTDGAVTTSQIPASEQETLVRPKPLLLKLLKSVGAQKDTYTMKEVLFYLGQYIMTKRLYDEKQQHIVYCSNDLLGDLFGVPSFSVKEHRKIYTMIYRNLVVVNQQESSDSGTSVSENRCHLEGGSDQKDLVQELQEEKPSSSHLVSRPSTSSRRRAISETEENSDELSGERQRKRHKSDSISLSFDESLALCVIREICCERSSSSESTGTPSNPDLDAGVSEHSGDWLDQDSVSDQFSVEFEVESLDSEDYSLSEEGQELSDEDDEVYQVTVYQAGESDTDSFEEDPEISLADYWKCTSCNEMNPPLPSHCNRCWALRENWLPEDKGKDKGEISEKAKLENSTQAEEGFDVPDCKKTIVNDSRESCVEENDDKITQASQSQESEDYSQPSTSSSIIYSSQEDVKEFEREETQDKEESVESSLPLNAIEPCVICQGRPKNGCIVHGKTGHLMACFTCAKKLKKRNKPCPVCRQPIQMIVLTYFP
# CSC inhib = cancer stem cell viability inhibitors, primary screen, luminescence; cancer stem cell-like cells viability; 300,000 compounds, 1.1% hits; inhibition, % at 7.5 µM; AID 2717, 2010; in the data active = inhibition above about 75%; tested in HMLE shEcad cells
# Mdm2 MdmX conf = Mdm2-MdmX complex disruptors, retested hits, confirmation, luminescence, single concentration; shares compounds with Mdm2 MdmX PPI; Mdm2-MdmX binding, luminescent assay; inhibition, % at 8 µM; 10,000 compounds, 55% hits; AID 489028, 2010; in the data active = inhibition above about 40%
# Full FLuc ctr = full-length luciferase signal inhibition, confirmation, counter-screen for Mdm2/MdmX interaction inhibitor project, cell-based, single concentration, SaOS-2; shares compounds with Mdm2 MdmX PPI; SaOS-2 full-length luciferase counterscreen, luminescence; inhibition, % at 8 µM; 6,200 compounds, 77% hits;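 active = mean inhibition at 8 µM reaching about 37%, which flags the compound as non-specific, limit read from the data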;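 note: p53-null SaOS-2 cells with luciferase driven by a doxycycline-inducible promoter; compound on cells about two nights before reading with doxycycline added after day one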
# Active calls of the source: *; u = inconclusive; x = no result shown. In the library only some 4.1% were active in any assay of this set; here they are far more common.
SMILES,A1 inh,aSyn 5UTR inh,Beta cell apopt,Mdm2 MdmX PPI,CSC inhib,Mdm2 MdmX conf,Full FLuc ctr
CSCCC(=O)N1CCCC(N(C)CCc2ccccc2)C1 (centres undefined),1,2,0,-25,10,x,x
Cc1ccc(/C(N)=N/OC(=O)/C=C/c2ccccc2)cc1,-3,-63,1,-10,x,x,x
COc1ccc(C(=O)Nc2ccnn2C2CCN(C(=O)c3cc(C)on3)CC2)cc1,2,-7,-4,35,-12,x,x
Cc1ccc(S(=O)(=O)N2CCCCC2)cc1NC(=O)CNC(C)c1ccc(Cl)c(Cl)c1 (centres undefined),-1,x,0,16,x,x,x
OC(CNCC(c1ccc(Cl)cc1Cl)c1c[nH]c2ccccc12)c1ccccc1 (centres undefined),2,43,68,97*,104*,80*,46*
CCCCC(CC)CN=C(N)NC(N)=NCCCCCCN=C(N)NC(N)=NCC(CC)CCCC (centres undefined),0,x,114*,99*,103*,86*,15
Cc1ccccc1CNC(=O)C(=O)NCC1OCCCN1S(=O)(=O)c1cccs1 (centres undefined),0,16,-1,10,4,x,x
COc1ccc2c(c1OC)C(=O)N1c3ccccc3C(=O)N(c3ccccc3F)C21 (centres undefined),0,u,1,66*,12,60*,76*
CC(C)(C)OC(=O)NCCc1nnc(S(=O)(=O)Cc2ccc(Cl)cc2Cl)o1,5.9*,4,-88,77*,u,59*,5
CCOC(=O)C(=O)Nc1cc(C)nn1-c1nc2ccccc2[nH]1,-1,-16,0,7,-15,x,x
CN1C(=O)C(O)(CC(=O)/C=C\c2ccc3c(c2)OCO3)c2ccccc21 (centres undefined),0,-38,-4,55*,2,-2,x
COc1ccc(-n2nc3c(N4CCC(C(=O)NCCc5ccccc5C)CC4)nnc(C)c3c2C)cc1,-1,19,38,36,u,x,x
COc1ccccc1-c1cc(C(=O)NC2CCN(C)CC2)c2ccc(Cl)c(C)c2n1,1,101*,112*,99*,108*,68*,37*
COc1cc(C(=O)Nc2ccc3nc(N4CCN(C)CC4)cc(C)c3c2)cc(OC)c1OC,0,-103,-4,53*,-14,35,x
O=c1[nH]c(CSc2ncnc3sc(-c4ccccc4)cc23)nc2ccccc12,0,-1,28,87*,23,-12,x
Oc1c(I)cc(I)c2cccnc12,x,-5,x,93*,x,72*,39*
COc1ccc(CNC(=O)CSc2nc(-c3ccccc3)cc(-c3cccs3)c2C#N)cc1,1,8,19,63*,1,-4,x
COc1cc(SC)ccc1C(=O)Nc1ncc(C)s1,-7,98*,-1,71*,-5,56*,71*
COc1ccc(-n2ncc3c(N4CCC(C)CC4)ncnc32)cc1,-2,18,10,25,45,x,x
Oc1ccc(Cl)cc1CNCc1cccc2ccccc12,1,x,-3,5,30,x,x
O=[N+]([O-])CC(c1ccccc1)c1c[nH]c2ccccc12 (centres undefined),0,13,2,34,69,x,x
O=C(N/N=C/c1ccccc1O)c1cccc(C(F)(F)F)c1,0,82*,u,69*,78*,73*,36
Cc1nc(-c2cccnc2)sc1C(=O)Nc1ccc(Cl)cc1,0,-4,3,25,-1,x,x
